Assay outcomes (PubChem)
Tau ThT inhib: qHTS for Inhibitors of Tau Fibril Formation, Thioflavin T Binding. Microtubule-associated protein tau (Homo sapiens), P10636. recombinant tau K18 P301L, heparin-induced fibrillization, ThT fluorescence. 270,000 tested, 2.1% active. Potency, µM (highest dose often 57.4 µM), inactives show top-dose activity, negative = inhibition, actives largely listed as inhibitors; also: potency is read from the fitted curve at half-maximal effect; % is scaled to controls: 0 for no effect and ±100 for the full control effect; nearly all actives have a fitted effect of over 55% in size
Target sequence (P10636 561-689 P618L limits assumed): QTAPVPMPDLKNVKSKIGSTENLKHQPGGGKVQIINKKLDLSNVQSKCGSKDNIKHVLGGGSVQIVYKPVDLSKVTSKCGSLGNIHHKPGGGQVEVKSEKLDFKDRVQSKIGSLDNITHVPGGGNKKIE
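Using a mix of unlabeled (15 uM) and Alexa 594-labeled (0.24 uM) tau K18 P301L, heparin-triggered fibrillization over 6 hr at 37 C was scored by ThT fluorescence.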
Tau FP inhib: qHTS for Inhibitors of Tau Fibril Formation, Fluorescence Polarization. Microtubule-associated protein tau (Homo sapiens), P10636. K18 P301L tau heparin fibrillization, Alexa594 FP, 6 h. Potency, µM (top dose mostly 57.7 µM), for the others: at the highest dose activity, negative = inhibition, usual class: inhibitors. 280,000 tested, 0.39% active. AID 1468, 2008; also: potency is read from the fitted curve at half-maximal effect; % is scaled to controls: 0 for no effect and ±100 for the full control effect; nearly all actives have a fitted effect of over 55% in size
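Read-out: fluorescence polarization of Alexa 594-labeled tau (0.24 uM), 555 nm excitation, 632 nm emission. Mixtures held 15 uM unlabeled K18 P301L, compound and 20 uM heparin, pH 7 acetate buffer, incubated 6 hr at 37 C.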
Lamin A splicing: qHTS Assay for Modulators of Lamin A Splicing | HeLa LMNA splicing GFP/RFP minigene ratio, 48 h | Potency, µM (top dose mostly 46.1 µM), inactives show at the highest dose ratio change, negative = inhibition, hits mostly inhibitors | 200,000 tested, 0.01% active | AID 1487, 2009; active = well fitted inhibition curve with a large enough effect in the signal ratio, with a control signal flat, not every such curve was filed as active; inconclusive = small, poorly fitted or top-dose-only effect, or effect the other way, or a change in a side signal; the % refers to the signal ratio; also: potency is read from the fitted curve at half-maximal effect; % is scaled to controls: 0 for no effect and ±100 for the full control effect
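S3 HeLa cells stably expressing lamin A-EGFP splicing minigene plus DsRed2, 600 cells/well, 48 h compound exposure at 37C. Laser-scanning cytometry; analysed as GFP (500-530 nm)/RFP (575-640 nm) total intensity ratio; 0.5% DMSO vehicle.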
Tau fluor cs: Counterscreen qHTS for Inhibitors of Tau Fibril Formation, Fluorescence Polarization; tau K18 P301L (four-repeat tau fragment) Alexa594 fluorescence, heparin fibrillization; 280,000 tested, 0.93% active; AID 1463, 2008; Potency, µM (titrated, usually from 57.7 µM), for inactives: at the top dose activity change, negative = decrease; also: potency is read from the fitted curve at half-maximal effect; % is scaled to controls: 0 for no effect and ±100 for the full control effect; nearly all actives have a fitted effect of over 55% in size
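Human K18 P301L tau (15 uM unlabeled plus 0.24 uM Alexa 594-labeled, final) in 100 mM sodium acetate pH 7 was mixed with compound and 20 uM heparin and incubated 6 hr at 37 C.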
KDM4E inh: qHTS Assay for Inhibitors of Human Jumonji Domain Containing 2E (JMJD2E). AID 2147, 2009. 230,000 tested, 1.6% active. JMJD2E catalytic domain, FDH-coupled NADH fluorescence (FDH is formaldehyde dehydrogenase). Potency, µM (doses to about 57.1 µM), for the others: top-dose activity change, negative = inhibition, usual class: inhibitors; active = well fitted inhibition curve with a large enough effect, not every such curve was filed as active; inconclusive = small, poorly fitted or top-dose-only effect, or another doubt; inactive = no such curve, though single readings can be large or run the other way;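 also: potency is read from the fitted curve at half-maximal effect; 0% = wells with enzyme and -100% = buffer wells without enzyme; nearly all actives have a fitted effect of over 50% in size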
CBFb-RUNX1 inh: qHTS Assay for Compounds Blocking the Interaction Between CBF-beta and RUNX1 for the Treatment of Acute Myeloid Leukemia. Potency, µM (titrated, usually from 59.8 µM), for the others: at the top dose activity, negative = inhibition, usual class: inhibitors. 230,000 tested, under 10 active. AlphaScreen CBFb-His/RUNX1-biotin binding, biochemical; also: % of control where 0% means no effect
Target sequence (Q01196 whole entry, looked up): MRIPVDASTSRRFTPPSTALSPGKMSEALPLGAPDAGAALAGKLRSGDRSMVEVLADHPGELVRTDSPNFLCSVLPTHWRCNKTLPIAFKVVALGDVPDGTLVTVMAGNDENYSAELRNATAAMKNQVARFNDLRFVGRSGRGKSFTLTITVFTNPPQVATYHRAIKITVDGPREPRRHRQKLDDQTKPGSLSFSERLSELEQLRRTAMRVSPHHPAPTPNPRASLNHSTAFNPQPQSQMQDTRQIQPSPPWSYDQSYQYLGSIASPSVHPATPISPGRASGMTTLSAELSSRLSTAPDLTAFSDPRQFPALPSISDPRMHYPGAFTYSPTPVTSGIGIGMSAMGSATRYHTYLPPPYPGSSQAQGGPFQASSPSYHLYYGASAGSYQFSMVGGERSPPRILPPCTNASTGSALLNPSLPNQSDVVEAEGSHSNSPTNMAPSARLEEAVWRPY
Target sequence (Q13951 whole entry, looked up): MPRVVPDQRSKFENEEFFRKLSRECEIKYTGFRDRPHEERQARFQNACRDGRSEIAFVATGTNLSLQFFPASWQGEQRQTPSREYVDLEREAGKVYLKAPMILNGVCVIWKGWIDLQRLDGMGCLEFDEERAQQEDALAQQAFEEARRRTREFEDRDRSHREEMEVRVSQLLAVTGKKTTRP
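AlphaScreen proximity signal reports loss of binding between His-tagged CBF-beta and biotin-labelled RUNX1, each at 30 nM. Proteins are pre-associated for 20 minutes, compounds added for 15 minutes, then beads for 90 minutes, all at ambient temperature.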
* = called active by the depositor; ? = inconclusive; nt = no result shown; [ ] = another dose, or the depositor's remark. This is a sample that favours compounds with a hit; in the whole collection about 3.2% have one here. Unless noted, calls follow the shape of the dose curve; as a rule, active = well fitted curve in the direction sought with a large enough effect; inconclusive = small, poorly fitted or top-dose-only effect, or another doubt; inactive = no such curve, though single readings can be large; an effect the other way counts as inactive or inconclusive.

SMILES | Tau ThT inhib | Tau FP inhib | Lamin A splicing | Tau fluor cs | KDM4E inh | CBFb-RUNX1 inh
COc1ccc(-c2csc(NC3=NCCCCC3)n2)cc1 | ? | 18.6% | ? | -26.7% | 5.6% | -19.7%
O=C(Cn1c(=O)n(Cc2ccco2)c(=O)c2ccc(C(=O)NC3CCCC3)cc21)Nc1ccc(F)cc1 | ? | 15.8µM* | nt | ? | nt | nt
COc1ccc(-c2cc(-c3cc(F)ccc3O)[nH]n2)cc1OC | ? | ? | 6.2% | 25.1µM*[quencher] | -16.6% | -1.7%
NS(=O)(=O)c1ccc(NC(=S)NCCc2ccccc2)cc1 | 9.8% | -6.8% | 10.5%[46 µM] | -2.9% | -15.7% | 0.2%
O=C1CN(/N=C/c2ccc(-c3ccc([N+](=O)[O-])cc3)o2)C(=O)N1 | 10µM* | -10.9% | ? | -12.4% | nt | 7.4%
CCCSCCCNC(=O)c1ccc2c(c1)sc1nc(-c3ccc(OCC)cc3)cn12 | 3.5% | 1.3% | -0.8%[46 µM] | -7.5% | nt | nt
Cc1cc(/C=C2\SC(=S)NC2=O)c(C)n1-c1ccc(O)cc1 | 7.94µM* | 10.8% | nt | 22.4µM*[quencher] | ? | ?
CCOC(=O)N1CCC(NC(=O)c2ccc3c(c2)N(Cc2ccc(Cl)cc2)C(=O)c2ccccc2S3(=O)=O)CC1 | -2.8% | -1.1% | nt | -11.3% | nt | nt
CN(c1ccc(O)cc1)c1nc(-c2ccccc2)cs1 | ? | ? | ? | 15.8µM*[quencher] | -16.6% | ?
C/C=C(\C)C(=O)C[Si](C)(C)c1ccccc1 | ? | ? | nt | 1.5% | 7.3% | -0.6%
CSc1nnc(-c2ccco2)c(-c2ccco2)n1 | 12.6µM* | ? | -4.8% | ? | ? | ?
CC(=O)OCC1C2CC[C@H]3C(OCc4ccc(F)cc4C(F)(F)F)OC[C@]4(C)[C@H]3C2=C(CN4C(=O)OC(C)(C)C)[C@H](C)C1COC(C)=O (stereo partly specified) | -2.5% | -10.5% | nt | -4.2% | -3.1% | 9.6%
CCc1nn(CC(=O)N(C)Cc2ccccc2)c(=O)c2cc3sccc3n12 | -9.5% | -6.8% | nt | -10.2% | nt | nt
Oc1c(C=C2N=c3ccccc3=N2)sc(=S)n1-c1ccc(F)cc1 | ? | 1.9% | ? | ? | 6.4% | -10.9%
Cc1cnc(CNc2ncnc3ccc(-c4ccc(N(C)C)cc4)cc23)cn1 | nt | nt | -17.8% | nt | nt | nt
O=C(CSc1nc2c(c(=O)[nH]1)CCC2)Nc1ccccc1C(F)(F)F | -4.2% | -11.4% | nt | -13.0% | nt | nt
Cc1cc(Nc2ccc(F)cc2F)nc(-n2nc(C)cc2C)n1 | -5.4% | 4.6% | ? | -5.7% | nt | nt
CCOCCCn1c(=N)c(C(=O)NC2CCCC2)cc2c(=O)n3cccc(C)c3nc21 | -3.4% | -1.8% | nt | 3.5% | nt | nt
CCOC(=O)c1cc(S(=O)(=O)N2CCN(c3ccccc3OC)CC2)[nH]n1 | 3.2% | -7.3% | -3.5%[46 µM] | -4.3% | nt | nt
COc1cccc(NC(=O)/C=C/c2ccc([N+](=O)[O-])cc2)c1 | nt | 2.9% | nt | -45.2% | -12.8% | -23.8%
COc1ccc(-c2nc3sc(CCNC(=O)C(=O)Nc4cc(C)cc(C)c4)c(C)n3n2)cc1 | ? | 3.5% | 1.4%[46 µM] | -6.1% | nt | nt
COc1cc(/C=C2\SC(=S)N(N(C)c3ccccc3)C2=O)ccc1O | 25.1µM* | -4.2% | nt | 25.1µM*[quencher] | -19.7% | ?
CCOC(=O)c1c(C)[nH]c(N=Nc2ccc(OC)cc2)c1C | nt | ? | nt | 3.16µM*[quencher] | -15.6% | -24.9%
COc1cc(/C=C(\C#N)c2nc3ccccc3[nH]2)cc(OC)c1O | 7.08µM* | ? | -5.1%[46 µM] | ? | 9.0% | -3.7%
c1ccc(NC2=Nc3cccc4cccc2c34)cc1 | ? | 13.4% | 5.5%[46 µM] | ? | 3.7% | -25.5%
SMILES | Tau ThT inhib | Tau FP inhib | Lamin A splicing | Tau fluor cs | KDM4E inh | CBFb-RUNX1 inh
C=CCn1c(SCC(=O)c2ccc(O)c(O)c2)nnc1-c1ccccc1OC | ? | 4.3% | -11.8% | -14.4% | 10µM* | -7.3%
CCOCCCNC(=O)/C(C#N)=C/c1ccc([N+](=O)[O-])o1 | 14.1µM* | ? | ? | -28.1% | 34.9% | 2.3%
COc1ccc(C(C)=O)cc1CSc1nc(Nc2ccc(F)c(F)c2)c2ccccc2n1 | 8.4% | 1.0% | 10.3%[46 µM] | -14.2% | nt | nt
CCOC(=O)C(=Cc1ccc(-n2ccnc2)cc1)C(=O)OCC | ? | 1.2% | nt | 7.1% | 11.2µM* | -5.2%
CN1CCS/C1=C/C=C1\SC(=S)N(CC(=O)O)C1=O | 15.8µM* | -5.5% | nt | -19.9% | 2.4% | -3.7%
Cc1cccc(N2CCN(C(=O)c3cc4ccc5cccnc5c4[nH]3)CC2C)c1 (stereo unspecified) | ? | 4.2% | ? | ? | nt | nt
CCCc1ccc(/C=C2\C(=O)c3ccccc3C(O)=C2C(=O)OCC)cc1 | 31.6µM* | ? | ? | ? | 17.8µM* | -12.7%
COc1ccccc1NS(=O)(=O)c1cc([N+](=O)[O-])ccc1N/N=C/c1c(C)[nH]c2ccccc12 | 3.16µM* | ? | 6.9% | 6.31µM*[quencher] | -2.0% | -11.8%
COc1ccc(Nc2nc(-c3ccc4c(c3)NC(=O)CO4)cs2)cc1 | 7.94µM* | -1.6% | nt | 12.6µM*[quencher] | -5.9% | -9.5%
O=C(CN1C(=O)CCc2cc(S(=O)(=O)N3CCOCC3)ccc21)NCc1ccccc1 | -0.3% | -0.4% | -4.4%[46 µM] | 2.3% | nt | nt
O=C1C2C(c3ccccc3)CC=CC2C(c2ccc3ccccc3c2)N1Cc1ccccc1 (stereo unspecified) | nt | nt | nt | nt | nt | -4.3%
COc1ccc(CS(=O)(=O)/C(Cl)=C(/Cl)C(=O)Nc2ccc(OC)nc2)cc1 | 7.94µM* | ? | ? | -28.4% | -2.9% | -0.5%
O=C1C2=C(NC(=S)NC2c2ccc(Cl)cc2)NC(c2ccc(Cl)cc2)N1c1ccc(Cl)cc1 (stereo unspecified) | 31.6µM* | ? | 5.8% | ? | -19.7% | -7.7%
COC(=O)c1ccc2nc(C)c(C)nc2c1 | 2.8% | 0.3% | 11.9% | 3.1% | 5.4% | -1.1%
CCOC(=O)c1cnc2ccc(C)cc2c1Nc1ccc(N(CC)CC)cc1 | 12.6µM* | ? | nt | ? | nt | nt
O=C1NC(=S)CN1c1ccccc1 | 31.6µM* | ? | nt | -19.3% | ? | 10.9%
Fc1ccc(Nc2nc(SCc3ccccc3F)nc3ccccc23)cc1 | ? | 7.94µM* | ? | ? | nt | nt
